Experimental data published in PubChem BioAssay (Tox21).
Inconclusive results are not listed. Calls of active or inactive are those of the source. Unless noted, calls follow the shape of the full dose curve.

Tests used:
[1] = qHTS assay to identify small molecule antagonists of the vitamin D receptor (VDR) signaling pathway - cell viability counter screen (AID 743225; active = well fitted curve in the direction sought with a large enough effect in the repeat runs; an effect the other way counts as inactive or inconclusive; also: % is scaled to controls: 0 for no effect and ±100 for the full control effect; nearly all actives have a fitted effect of over 50% in size)
In short: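 VDR-UAS-bla HEK 293T cells were plated and incubated 4 h at 37C, then dosed with compound plus 3 nM (final) 1-alpha,25-dihydroxyvitamin D3 for 16 h. After the 2 h beta-lactamase read, viability in the same wells was read as CellTiter-Glo luminescence after 30 min at room temperature.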

[2] = qHTS assay to identify small molecule agonists of the NFkB signaling pathway - cell viability counter screen (AID 1159515); also: series mostly up to about 61 µM; % is scaled to controls: 0 for no effect and ±100 for the full control effect; nearly all actives have a fitted effect of over 55% in size
In short: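 Using the same wells as the NFkB reporter read, ME-180 NFkB-bla cells given compounds for 5 hr were assessed for viability via CellTiter-Glo, with luminescence taken after a 30 min room-temperature incubation.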

[3] = qHTS assay to identify small molecule agonists of the endoplasmic reticulum stress response signaling pathway (AID 1159516; active = well fitted activation curve with a large enough effect in the signal ratio in the repeat runs, not every such curve was filed as active; the % refers to the signal ratio; also: % is scaled to controls: 0 for no effect and ±100 for the full control effect)
In short: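 An ESRE-bla HeLa cell assay: compounds were pin-transferred from DMSO onto overnight-plated cells and left 5 hr at 37 C. Substrate was then loaded for 2 hr at room temperature before reading fluorescence at 460 nm and 530 nm.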

[4] = qHTS assay to identify small molecule agonists of the endoplasmic reticulum stress response signaling pathway - cell viability counter screen (AID 1159517);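 also: HeLa cells carrying an ER stress response element beta-lactamase reporter; series mostly up to about 61 µM; % is scaled to controls: 0 for no effect and ±100 for the full control effect; nearly all actives have a fitted effect of over 50% in size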
In short: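 Cells, HeLa ESRE-bla; density, 1,500/well; dosing, 5 hr at 37 C, 5% CO2; readout, CellTiter-Glo luminescence after 30 min RT.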

[5] = qHTS assay to identify small molecule antagonists of the retinoid-related orphan receptor gamma (ROR-gamma) signaling pathway - cell viability counter screen (AID 1159520; active = well fitted curve in the direction sought with a large enough effect in the repeat runs; an effect the other way counts as inactive or inconclusive; also: % is scaled to controls: 0 for no effect and ±100 for the full control effect; nearly all actives have a fitted effect of over 50% in size)
In short: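 Cytotoxicity was read from cellular ATP (CellTiter-Glo luminescence) after 16 hr at 37 C with 1 uM doxycycline induction. The inducer was added 2 hr after compound transfer to Tet-on ROR gamma CHO cells.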

[6] = target: Nuclear receptor ROR-gamma (Homo sapiens) (UniProt P51449); assay: qHTS assay to identify small molecule antagonists of the retinoid-related orphan receptor gamma (ROR-gamma) signaling pathway (AID 1159521; active = well fitted curve in the direction sought with a large enough effect in the repeat runs; an effect the other way counts as inactive or inconclusive;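 also: CHO cells with doxycycline inducible ROR-gamma driving an RORE luciferase reporter; top concentration of the series differs between compounds; % is scaled to controls: 0 for no effect and ±100 for the full control effect; nearly all actives have a fitted effect of over 50% in size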)
In short: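 Tet-on ROR-gamma CHO cells with ROR response element-luciferase reporter; compounds added 2 hr before 1 uM doxycycline induction, then 16 hr at 37 C. Antagonism scored as decreased ONE-Glo luminescence.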

[7] = qHTS assay to identify small molecule agonists of the AP-1 signaling pathway (AID 1159526); also: % is scaled to controls: 0 for no effect and ±100 for the full control effect
[8] = target: Retinoic acid receptor RXR-alpha (Homo sapiens) (UniProt P19793); assay: qHTS assay to identify small molecule agonists of the RXR signaling pathway (AID 1159527); also: % is scaled to controls: 0 for no effect and ±100 for the full control effect; nearly all actives have a fitted effect of over 35% in size
Retinoic acid receptor RXR-alpha (Homo sapiens), sequence (P19793 whole entry, looked up): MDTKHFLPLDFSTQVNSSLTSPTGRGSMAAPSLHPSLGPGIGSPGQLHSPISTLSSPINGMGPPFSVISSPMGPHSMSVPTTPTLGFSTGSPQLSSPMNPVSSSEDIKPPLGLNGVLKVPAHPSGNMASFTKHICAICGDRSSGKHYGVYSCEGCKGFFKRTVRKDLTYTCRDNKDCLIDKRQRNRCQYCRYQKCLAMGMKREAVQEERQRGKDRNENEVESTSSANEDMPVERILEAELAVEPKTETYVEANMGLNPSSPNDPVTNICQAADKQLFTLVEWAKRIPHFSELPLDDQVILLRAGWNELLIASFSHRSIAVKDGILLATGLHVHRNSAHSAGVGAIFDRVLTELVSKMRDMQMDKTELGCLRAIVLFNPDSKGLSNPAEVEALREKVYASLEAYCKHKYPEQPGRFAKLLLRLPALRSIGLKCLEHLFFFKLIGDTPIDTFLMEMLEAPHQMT
In short: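 GeneBLAzer RXR-alpha-UAS-bla HEK 293T cells in 2% charcoal-stripped FBS medium were exposed to compounds for 16 hr at 37 C in agonist mode. Beta-lactamase reporter read as 460/530 nm FRET ratio after 2 hr substrate loading.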

[9] = qHTS assay to identify small molecule agonists of the RXR signaling pathway - cell viability counter screen (AID 1159529; active = well fitted curve in the direction sought with a large enough effect in the repeat runs; an effect the other way counts as inactive or inconclusive)
In short: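 RXR-alpha-UAS-bla HEK 293T cells in medium with 2% charcoal-stripped FBS were pre-incubated 5 hr, then compound-treated 16 hr at 37 C. Viability was read by CellTiter-Glo luminescence in the same wells as the beta-lactamase assay, with tetraoctyl ammonium bromide as positive control.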

[10] = qHTS assay to identify small molecule agonists of the AP-1 signaling pathway - cell viability counter screen (AID 1159525); also: nearly all actives have a fitted effect of over 55% in size
In short: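 Luminescent ATP readout (Cell Titer Glo, 30 min RT), normalised to DMSO and tetra n-octyl ammonium bromide controls. Cells were ME-180 AP-1-bla in 0.5% dialyzed FBS Opti-MEM, with a 5 h, 37 °C compound exposure.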

CCOCCOCCOC(C)=O
inactive: outcome [1] | outcome [2] | Potency [3] | outcome [4] | outcome [5] | outcome [6] | Potency [7] | Potency [8] | Potency [9]

NNC(=O)OCc1ccccc1
inactive: outcome [1] | outcome [2] | Potency [3] | outcome [4] | outcome [5] | outcome [6] | outcome [10] | Potency [7]

Cc1cccc(N)n1
inactive: outcome [1] | outcome [2] | Potency [3] | outcome [4] | outcome [5] | outcome [6] | outcome [10] | Potency [7] | Potency [9]

CC(C)C[P+](C)(CC(C)C)CC(C)C
inactive: outcome [1] | outcome [2] | Potency [3] | outcome [4] | outcome [5] | outcome [6] | Potency [7] | Potency [8] | Potency [9]

C[n+]1ccccc1/C=N/O
inactive: outcome [1] | outcome [2] | Potency [3] | outcome [4] | outcome [5] | outcome [6] | outcome [10] | Potency [7]

C/C(Cl)=C/CCl
inactive: outcome [1] | outcome [2] | Potency [3] | outcome [4] | outcome [5] | outcome [6] | outcome [10] | Potency [7] | Potency [9]

CCC(C)SSC(C)CC (stereo unspecified)
inactive: outcome [2] | Potency [3] | outcome [4] | outcome [5] | outcome [6] | Potency [7] | Potency [8] | Potency [9]

COC(C)(C)CC(C)=O
inactive: outcome [1] | outcome [2] | Potency [3] | outcome [4] | outcome [5] | outcome [6] | outcome [10] | Potency [7] | Potency [9]

CCCCC(CC)COC(=O)CC#N (stereo unspecified)
inactive: outcome [1] | outcome [2] | Potency [3] | outcome [4] | outcome [5] | outcome [6] | Potency [7] | Potency [8] | Potency [9]

CCCCCCCCCCCC(C)=O
inactive: outcome [1] | outcome [2] | Potency [3] | outcome [4] | outcome [5] | outcome [6] | Potency [7] | Potency [8] | Potency [9]

COCCCOc1cc(C[C@@H](C[C@H](N)[C@@H](O)C[C@H](C(=O)NCC(C)(C)C(N)=O)C(C)C)C(C)C)ccc1OC
inactive: outcome [2] | Potency [3] | outcome [4] | outcome [5] | outcome [6] | Potency [7]

CCOC(=O)[C@H](CCc1ccccc1)N[C@H]1CS[C@H](c2cccs2)CN(CC(=O)O)C1=O
inactive: outcome [1] | outcome [2] | Potency [3] | outcome [4] | outcome [5] | outcome [6] | outcome [10] | Potency [7] | Potency [9]

Cc1ccc(OC(=O)CC(C)C)cc1
inactive: outcome [2] | Potency [3] | outcome [4] | outcome [5] | outcome [6] | Potency [7] | Potency [8] | Potency [9]

CCOC(=O)COc1ccc2c(C)c(CCN(CC)CC)c(=O)oc2c1Cl
inactive: outcome [1] | outcome [2] | Potency [3] | outcome [5] | outcome [6] | outcome [10] | Potency [7] | Potency [8] | Potency [9]

O=C1Nc2ccccc2C1=O
inactive: outcome [1] | outcome [2] | Potency [3] | outcome [4] | outcome [5] | outcome [6] | Potency [7] | Potency [9]

CCCCCCCCCCCCCCCCN(C)C
inactive: viability change, negative = cytotoxic [1] -0.156% [at 6.95 µM] | activity, negative = cytotoxic [2] -0.303% [at 6.95 µM] | activation [3] 0.0292% [at 6.95 µM] | activity, negative = cytotoxicity [5] 7.06% [at 8.39 µM] | activity change, negative = inhibition [6] 0.397% [at 8.39 µM] | viability change, negative = cytotoxic [10] 0.637% [at 6.97 µM] | activation [7] -6.44% [at 6.97 µM] | activation [8] 8.03% [at 6.98 µM]

COc1ccc(Cl)cc1C
inactive: outcome [1] | outcome [2] | Potency [3] | outcome [5] | outcome [6] | outcome [10] | Potency [7] | Potency [8] | Potency [9]

C=C(C)C(=O)OCCOC1CC2CC1C1C=CCC21 (stereo unspecified)
inactive: outcome [1] | outcome [2] | Potency [3] | outcome [4] | outcome [5] | outcome [6] | Potency [7] | Potency [9]

CCCC(=O)C(CC)Sc1ccoc1C (stereo unspecified)
inactive: outcome [1] | outcome [2] | Potency [3] | outcome [5] | outcome [6] | outcome [10] | Potency [7] | Potency [8] | Potency [9]
